# High-throughput results as filed in PubChem BioAssay.
# D2 PAM-1 = potentiates the human D2 dopamine receptor allosterically; P14416; DiscoveRx D2 beta-arrestin cells, luminescence, 90 min; 100% = 57 uM dopamine signal; potentiation, % (concentration not given with the values); hit rate 0.23% among 360,000; in the data active = potentiation above about 50%
# Target sequence (P14416 whole entry, looked up): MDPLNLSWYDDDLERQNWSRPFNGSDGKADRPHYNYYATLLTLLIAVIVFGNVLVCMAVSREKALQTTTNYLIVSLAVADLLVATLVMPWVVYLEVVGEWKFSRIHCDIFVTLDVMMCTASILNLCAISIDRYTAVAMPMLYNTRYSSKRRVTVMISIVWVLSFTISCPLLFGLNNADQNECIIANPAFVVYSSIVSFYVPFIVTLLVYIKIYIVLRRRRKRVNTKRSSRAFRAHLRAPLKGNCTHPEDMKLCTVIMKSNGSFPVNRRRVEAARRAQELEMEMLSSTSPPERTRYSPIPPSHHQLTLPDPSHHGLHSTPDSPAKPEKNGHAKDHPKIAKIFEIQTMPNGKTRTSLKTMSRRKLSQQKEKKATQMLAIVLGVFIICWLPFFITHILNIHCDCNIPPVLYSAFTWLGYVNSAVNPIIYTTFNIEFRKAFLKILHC
#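 D2 cells co-treated with compound plus 50 nM dopamine (EC20) for 90 min at 37 deg C to detect potentiation. Beta-arrestin recruitment was read as enzyme-fragment luminescence after 1 h at ambient temperature. Full response was set by 57 uM dopamine.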
# D2 antag = D2 dopamine receptor (human) antagonism; P14416; inhibition, % at 10 µM; hit rate 2% among 340,000; HEK293 TREx D2 cells, calcium flux, dopamine EC80; in the data active = inhibition above about 30%; inactive = below that, where a call was filed
#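 Calcium mobilization kinetics were recorded at 1 s intervals in tetracycline-induced HEK293 T-REx D2 cells, first for 180 s after compound addition and then 180 s after EC80 dopamine.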
# D2 ag-1 = activates the human D2 dopamine receptor. P14416. DiscoveRx PathHunter D2 beta-arrestin, luminescence, 90 min; 100% = 57 uM dopamine signal. activation, % (concentration not given with the values). hit rate 0.084% among 360,000; in the data active = activation above about 40%
#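 Agonist mode: compounds alone added to overnight-plated D2 PathHunter cells for 90 min at 37 C, with 57 uM final dopamine (EC100) defining full response. Beta-arrestin recruitment detected by chemiluminescent reagent, read after 1 h at ambient temperature.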
# D2 ag-2 = D2 dopamine receptor (human) agonism | HEK293 T-REx D2 cells, calcium flux agonist mode | P14416 | AID 485358 | activation, % at 2 µM | hit rate 0.53% among 340,000;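 active = activation over 3 SD above normal in the single-dose calcium agonist read, cut at about 30% in these data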
#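 Agonism is scored from calcium flux in a force-coupled, inducible HEK293 cell line expressing D2, read kinetically for 180 s after compound addition against dopamine controls.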
# D2 PAM-2 = D2 dopamine receptor (human) potentiation; P14416; HEK293 T-REx D2, calcium flux, EC20 dopamine potentiation; potentiation, % at 10 µM; hit rate 0.34% among 340,000; AID 485347;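 active = potentiation over 3 SD above the plate norm, cut at about 30% in these data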
#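 Cells plated with tetracycline inducer and held overnight at 30 C; calcium dye loaded 30–90 min at room temperature; baseline taken, compound added and read 180 s; EC20 dopamine then added and read 180 s.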
# A number is an active result; 0 = inactive; - = not tested or not shown. Most compounds without a hit are left out; they make up all but 2.4% or so of the library.
SMILES,D2 PAM-1,D2 antag,D2 ag-1,D2 ag-2,D2 PAM-2
Cc1ccc(CNC(=O)CCCn2c(=O)c3sccc3n(CC(=O)Nc3c(C)cccc3C)c2=O)cc1,-,-,-,-,0
O=C(c1ccco1)c1cn(Cc2ccc(Cl)cc2)c2ccccc12,0,31,0,0,0
Oc1ccc(CC2CC3CCN2CC3)cc1O (stereo not given),0,0,0,30,0
CC(C)(C)c1ccc(C(=O)C2CCCN(C3CCC3)C2)cc1 (stereo not given),0,37,0,0,0
O=C(c1ccc2c(c1)N(Cc1ccc(F)cc1Cl)C(=O)c1ccccc1S2)N1CCC2(CC1)OCCO2,-,-,-,0,0
O=C1NC(=O)N(Cc2ccco2)C(=O)/C1=C/C=C/c1ccco1,0,34,0,0,0
COc1ccccc1N1CCN(Cc2ccc3c(c2)OCO3)CC1,0,-,0,-,-
Cc1nc2ccccc2c(=O)n1-c1ccccn1,0,35,0,0,0
Cc1ccccc1CN1C(=O)C(C)N=C(c2ccccc2)c2ccccc21 (stereo not given),-,-,-,0,0
CCC1(C)OC(c2ccccc2)=C/C(=C/C=C2C(=O)NC(=O)NC2=O)O1 (stereo not given),0,43,0,0,0
Fc1ccc2c(c1)nnn2C1CCN(Cc2ccccc2)CC1,0,82,0,0,0
C=Cc1ccc(Cn2c(C)c(CNCCc3cc(OC)ccc3OC)c(C(=O)O)c2C)cc1,-,-,-,0,0
Cc1ccccc1OCC(=O)N1CCN(CCc2ccccn2)CC1,-,-,-,0,0
CCOC(=O)C1CCCCC12C(C#N)=C(N)Oc1n[nH]c(C)c12 (stereo not given),0,30,0,0,0
CC(/C=C(\C)Nc1ccccc1)=Nc1ccccc1,0,0,0,0,37
COC(=O)C1C=C2c3cccc4[nH]cc(c34)CC2N(C)C1 (stereo not given),-,62,-,79,0
O=C(NC(Oc1ccccc1)C(Cl)(Cl)Cl)c1ccccc1 (stereo not given),0,0,0,0,0
CCOC(=O)c1c(N)n(Cc2ccco2)c2nc3ccccc3nc12,0,30,0,0,0
Cc1cccc(OCC(=O)N2CCN(Cc3cc(=O)n4nc(-c5ccccc5Cl)sc4n3)CC2)c1,-,-,-,0,0
CN1CCN(c2ccccc2N)CC1,0,0,0,0,0
CC1CN(c2cc([N+](=O)[O-])ccc2Cl)CC(C)N1 (stereo not given),0,69,0,0,0
Cc1ccc(OCC(=O)Nc2ccc(Cl)cc2C(=O)c2ccccc2)c(Br)c1,-,-,-,0,0
Cc1cccc(-n2c(CC3C(=O)Nc4ccc(C)cc43)nc3ccccc3c2=O)c1 (stereo not given),-,-,-,0,0
CCc1nc(SC)ncc1C(=O)Nc1ccc(Cl)cc1C(=O)c1ccccc1,-,-,-,0,-
CN1CCN(c2ccc([N+](=O)[O-])cc2Cl)CC1,0,0,0,0,0
SMILES,D2 PAM-1,D2 antag,D2 ag-1,D2 ag-2,D2 PAM-2
COCCOC(=O)c1c(N)n(Cc2ccccc2)c2nc3ccccc3nc12,0,36,0,0,0
Cc1ccccc1-n1c(C)nc2ccccc2c1=O,0,0,0,0,31
CCOc1ccc(NC(=O)Cn2cc(C(=O)c3ccccc3)c3ccccc32)cc1,-,-,-,0,0
CCN1/C(=C/C=C/C2=[N+](CC)c3ccccc3C2(C)C)C(C)(C)c2ccccc21,0,-,0,-,-
CCn1cc(C=C2C(=O)NC(=O)NC2=O)c2ccccc21,0,38,0,0,0
CN1CCN(c2ccc(N)cc2Cl)CC1,0,46,0,0,0
CCOC(=O)C1(CCc2ccccc2)CCN(Cc2cccc3c2OCO3)CC1,0,47,0,0,0
COc1ccccc1N=Cc1c(O)n(C)c(=O)n(C)c1=O,0,35,0,0,0
CCCCCCN1CCN(c2ccccc2Cl)CC1,0,76,0,0,0
CCN(CC)CCSc1nc2ccccc2c(=O)n1-c1ccc(Cl)cc1,-,-,-,0,0
Oc1cc2c(cc1O)[C@H]1c3ccccc3CN[C@@H]1CC2,-,92,-,84,0
Cc1cccc(-c2nn3c(=O)cc(CN4CCN(C(=O)COc5ccc(Cl)cc5)CC4)nc3s2)c1,-,-,-,0,0
CCCCC1(CCCC)C(=O)NC(=Nc2cccc(C)c2)NC1=O,0,0,0,0,0
COC1C(O)C(C)OC(OC2C(Oc3cccc4c(O)c5c(=O)oc6ccc(C)c7c(=O)oc(c34)c5c67)OC(C)C(O)C2O)C1O (stereo not given),0,-,0,-,-
